# Source: PubChem BioAssay
# miR-122 sensor – miR-122 Renilla sensor signal increase in Huh7, primary screen, miR-122 inhibitor project, cell-based, single point, plate reader. Huh7 miR-122 Renilla luciferase sensor, 48 h; neutral wells = 0, positive control = 100. activation (reporter increase), % at 12.5 µM. 340,000 tested, 0.3% active. AID 602342, 2012;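 active = mean replicate activation score at least 90 and every replicate individually at or above 90; inconclusive = only one of the two criteria met; inactive = neither criterion met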;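 note: higher luciferase means less miR-122 activity so hits act as miR-122 inhibitors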
# Statin myotox sup – suppressors of statin myotoxicity in C2C12 myotubes, primary screen, cell-based, single point, plate reader. C2C12 myotubes + simvastatin, ATP luminescence, 48 h; scaled: DMSO 0, geranylgeraniol control 100. 330,000 tested, 0.78% active. rescue of ATP level, % at 7.49 µM;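 active = mean ATP rescue above about 67%, or every replicate alone reaching that limit, limit read from the data, passing the limit was not always enough; inconclusive = no clear call, values can overlap the other calls; inactive = mean under the limit and some replicate under it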;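 note: myotubes were challenged with 10 µM simvastatin during compound exposure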
# PglD DTNB – C. jejuni PglD acetyltransferase inhibitors, primary screen, biochemical, DTNB colorimetric, single point | UDP-N-acetylbacillosamine N-acetyltransferase PglD (Campylobacter jejuni) | purified PglD enzyme, DTNB colorimetric CoA detection | inhibition, % at 12.5 µM | 360,000 tested, 0.098% active | AID 602405, 2012; in the data active = inhibition above about 16%, passing the limit was not always enough; inconclusive = no clear call, values can overlap the other calls
# NSD2 inh – NSD2 histone methyltransferase inhibitors, primary screen, biochemical, AlphaScreen, single concentration, set 2. inhibition, % at 12.5 µM. Histone-lysine N-methyltransferase NSD2 (Homo sapiens), O96028. 310,000 tested, 0.54% active. NSD2 peptide methylation, 120 min; in the data active = inhibition above about 50%
# Target sequence (O96028 whole entry, looked up): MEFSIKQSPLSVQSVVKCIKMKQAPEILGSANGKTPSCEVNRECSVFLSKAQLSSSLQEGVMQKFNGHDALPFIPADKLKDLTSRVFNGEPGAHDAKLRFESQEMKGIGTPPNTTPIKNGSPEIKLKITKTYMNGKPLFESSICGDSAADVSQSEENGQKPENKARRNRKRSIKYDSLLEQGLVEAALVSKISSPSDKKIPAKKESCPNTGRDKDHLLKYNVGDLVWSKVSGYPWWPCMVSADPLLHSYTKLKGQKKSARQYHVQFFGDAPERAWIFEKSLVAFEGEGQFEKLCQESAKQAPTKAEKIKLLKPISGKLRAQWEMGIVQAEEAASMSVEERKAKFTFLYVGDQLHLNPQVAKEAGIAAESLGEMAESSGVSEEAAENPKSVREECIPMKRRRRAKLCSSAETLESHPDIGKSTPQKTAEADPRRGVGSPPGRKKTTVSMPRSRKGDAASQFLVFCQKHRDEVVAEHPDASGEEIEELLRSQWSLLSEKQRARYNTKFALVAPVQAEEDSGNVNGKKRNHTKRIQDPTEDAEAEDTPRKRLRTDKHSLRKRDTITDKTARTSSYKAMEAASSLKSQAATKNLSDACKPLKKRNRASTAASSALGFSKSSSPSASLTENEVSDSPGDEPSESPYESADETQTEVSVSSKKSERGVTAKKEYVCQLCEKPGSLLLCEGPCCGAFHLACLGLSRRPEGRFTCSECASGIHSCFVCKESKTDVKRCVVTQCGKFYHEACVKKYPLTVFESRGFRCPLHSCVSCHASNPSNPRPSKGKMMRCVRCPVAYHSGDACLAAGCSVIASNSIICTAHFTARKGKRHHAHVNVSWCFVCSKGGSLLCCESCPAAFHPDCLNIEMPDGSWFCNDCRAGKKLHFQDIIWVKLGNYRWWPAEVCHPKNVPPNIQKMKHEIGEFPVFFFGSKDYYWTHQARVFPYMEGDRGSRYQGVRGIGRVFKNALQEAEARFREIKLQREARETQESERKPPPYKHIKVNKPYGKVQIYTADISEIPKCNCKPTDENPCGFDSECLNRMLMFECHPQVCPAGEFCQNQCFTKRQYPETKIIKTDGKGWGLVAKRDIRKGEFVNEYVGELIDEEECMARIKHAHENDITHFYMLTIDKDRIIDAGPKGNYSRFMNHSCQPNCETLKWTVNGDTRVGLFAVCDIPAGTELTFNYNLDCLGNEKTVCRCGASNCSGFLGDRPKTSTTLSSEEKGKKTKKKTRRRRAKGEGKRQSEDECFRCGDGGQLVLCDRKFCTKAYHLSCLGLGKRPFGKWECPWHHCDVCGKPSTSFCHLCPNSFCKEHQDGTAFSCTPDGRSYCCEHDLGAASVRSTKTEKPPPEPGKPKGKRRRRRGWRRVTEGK
# miR-27b select – miR-27b levels after miR-122 inhibitor treatment, dose response, selectivity assay for miR-122 inhibitor project, cell-based, Huh7, RT-qPCR, dry powder | shares compounds with miR-122 sensor | Huh7 miR-27b levels, qRT-PCR, 48 h | relative miR-27b level (unnormalised ratio), ratio at 35 µM | 35 tested, under 10 active | AID 687039, 2013;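 active = compounds lowering miR-27b whose fitted half-maximal dose is at most twice their top tested dose; inconclusive = flat curve with moderate drop, or poor fit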
# PglD confirm – PglD acetyltransferase inhibitors, confirmation, biochemical, DTNB absorbance, single point, cherry-picked samples; shares compounds with PglD DTNB; Purified C. jejuni PglD, DTNB absorbance 412 nm; inhibition, % at 20 µM; 320 tested, under 10 active;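 active = mean inhibition across replicates of at least 20% with every single replicate also at 20% or more; inconclusive = mean inhibition at least 20% but some replicate falls below 20%; inactive = mean inhibition under 20% and not all replicates reach it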;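 note: initial rate of CoA release by acetyl transfer from AcCoA to the UDP-4-amino sugar; 0% = median of neutral control wells and 100% = median of positive control wells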
# Numbers without * were called inactive; ? = inconclusive; . = no result given; [ ] = dose if it differs, or a comment. Sampled rows, rich in hits. Any-hit rate of the full collection: about 1.2%.
SMILES,miR-122 sensor,Statin myotox sup,PglD DTNB,NSD2 inh,PglD confirm,others
Clc1ccc(-c2noc(CN3CCCC3)n2)cc1,-3,3,31*,-1,-4,
CN1C(=O)c2cc(NC(=O)NC3CCCC3)ccc2OC[C@@H]2O[C@@H](CC(=O)NC3CCC3)CC[C@H]21,4[16.7 µM],15,3,.,.,
CC1(Cc2ccc3c(c2)OCO3)C(=O)Nc2ccc(-c3cccc(C(F)(F)F)c3)cc21 (configuration not stated),-1,12,3,-6,.,
CN(C(=O)c1ccc(NC(=O)Cc2cccc(NC(=O)C3CCN(C(=O)C4CC4)CC3)c2)cc1)C1CC1,6,-3,25*,.,-1,
COc1cccc(N2CCN(C(=O)c3oc4ccccc4c3NC(=O)CCc3cc(OC)no3)CC2)c1,?,-2,4,3,.,miR-27b select=0.64
Cc1cc(C)c2c(NC(N)=S)n[nH]c2n1,2,4,26*,-4,0,
Cc1ccc(C(=O)N/N=C\c2ccc(OC(=O)c3cccc(F)c3)cc2)cn1,.,-15,3,-2,.,
Cc1cccc(N(Cc2cc3ccccc3[nH]c2=O)C(=O)c2ccco2)c1C,2,4,32*,0,3,
Cc1cccc(C(=O)NCCNC(=O)c2ccco2)c1,3,3,20*,-1,10,
CCCCCC(=O)Nc1cc(S(=O)(=O)N2CCCCC2)ccc1N1CCCCC1,10,-5,-3,-1,.,
CCOC(=O)C1CCCN(C2CC(=O)N(c3ccccc3)C2=O)C1 (configuration not stated),-3,.,27*,-1,-3,
COc1ccc(CN(C)C[C@H]2Oc3ccc(NS(=O)(=O)c4ccccc4)cc3CC(=O)N([C@H](C)CO)C[C@H]2C)cc1,-4[16.7 µM],35,8,.,.,
O=C(Oc1coc(CSc2nnc(NC(=O)C3CC3)s2)cc1=O)c1c(F)cccc1F,16,21,63*,17,4,
COc1ccc(NC(=O)Nc2ccccc2SC)cc1OC,.,.,.,2,.,
CC(C(=O)Nc1ccc(Cl)cc1)N(C)Cc1cccs1 (configuration not stated),4,4,23*,-12,-8,
O=C(NCc1ccco1)C1OCCc2ccccc21 (configuration not stated),-9,-2,25*,0,-1,
COC(=O)Nc1ccc(S(=O)(=O)Nc2cc(C(F)(F)F)c[nH]c2=O)cc1,5,2,31*,1,1,
O=C1c2cccc3c([N+](=O)[O-])ccc(c23)C(=O)N1c1ccccn1,-14,55,3,-9,.,
O=C(COC(=O)CCc1nc2ccccc2n1-c1ccccc1)Nc1cccc(Cl)c1,2,4,29*,-3,-2,
COc1ccccc1NS(=O)(=O)c1cc(NC(=O)c2sccc2C)ccc1N1CCOCC1,84,7,1,2,.,
CCCCNS(=O)(=O)c1ccc2nc(-c3cccnc3)cc(C(=O)NC(C)CC)c2c1 (configuration not stated),?,-3,-1,.,.,miR-27b select=0.57
C[C@H](CO)N1C[C@H](C)[C@@H](CN(C)C(=O)C2CC2)Oc2cc(C#C[C@@H](C)O)ccc2S1(=O)=O,-8[16.7 µM],-28,4,.,.,
CN1c2ccc(Br)cc2[C@@H]2[C@@H](CCN2S(=O)(=O)c2cccc(F)c2)[C@@H]1CO,3[16.7 µM],3,-4,.,.,
CCC(C)(C)NC(=O)Cc1ccc(C)cc1,-15,-4,48*,-6,-2,
CCCC(=O)Nc1ccc2c(c1)OC[C@@H](C)N(Cc1ccccc1)C[C@H](C)[C@H](OC)CN(C)C2=O,13[16.7 µM],28,1,.,.,
SMILES,miR-122 sensor,Statin myotox sup,PglD DTNB,NSD2 inh,PglD confirm,others
O=S(=O)(Nc1cccc2[nH]ncc12)c1ccc(F)c2ncccc12,.,.,.,.,.,miR-27b select=0.89
CCCN(C)C[C@H]1Oc2cc(-c3ccccc3OC)ccc2S(=O)(=O)N([C@H](C)CO)C[C@H]1C,18[16.7 µM],-8,2,.,.,
C[C@@H]1CCCCO[C@@H](CN(C)Cc2ccccc2)[C@H](C)CN([C@@H](C)CO)C(=O)c2cc(NC(=O)Nc3ccc(C(F)(F)F)cc3)ccc2O1,-24[16.7 µM],.,-3,.,.,
CCCCN1CCN(C(=O)CSc2nc3cccnc3n2C)CC1,.,.,.,-2,.,
CC(=O)N(C)C[C@H]1Oc2ncc(-c3ccccc3F)cc2C(=O)N([C@H](C)CO)C[C@@H]1C,-2[16.7 µM],-2,0,.,.,
COc1ccc(-n2ccnc2)cc1,.,.,37*,-1,9,
CCOc1cc(C)c(S(=O)(=O)NC2CCCCC2)cc1C,198*,.,16,0,.,miR-27b select=0.91
O=C(O)CC/C(=N\NC(=O)CNC(=O)/C=C/c1ccccc1)c1ccccc1,-5,13,26*,.,2,
Cc1ccccc1-c1ccc2c(c1)O[C@@H](CN(C)C(=O)C1CC1)[C@H](C)CN([C@@H](C)CO)S2(=O)=O,.,-47,-12,.,.,
O=S1(=O)CCO[C@H]2Cc3ccccc3[C@H]2N1Cc1ccc(F)cc1,3,0,27*,.,-6,
COc1ccc(CSc2nc(O)cc(=O)n2CC(C)C)cc1F,-1,-2,21*,-5,2,
Cc1ccc(NS(=O)(=O)c2cc(C(=O)NCc3ccccn3)ccc2Cl)cc1C,101*,9,-1,2,.,miR-27b select=0.97
O=C(O)CSc1cc(C(=O)c2ccccc2O)cn2c(=O)c3c4c(sc3nc12)CCCC4,0,.,22*,-1,1,
O=C(CCc1ccc(S(=O)(=O)NCc2ccccc2)cc1)NCc1ccc2c(c1)OCO2,7,31,-4,3,.,
Cc1cc(C)c(S(=O)(=O)NC2CC3CCC2C3)c(C)c1 (configuration not stated),125*,2,5,-6,.,miR-27b select=0.47
C[C@@H]1CN([C@@H](C)CO)C(=O)Cc2cc(NS(=O)(=O)c3ccc(Cl)cc3)ccc2O[C@@H]1CN(C)S(C)(=O)=O,-6[16.7 µM],-16,-3,.,.,
CC1CCCCN1C(=O)c1cc2nc(-c3ccccc3)cc(-c3ccccc3)n2n1 (configuration not stated),121*,-2,8,4,.,miR-27b select=0.9
Cc1cc(C)cc(N(C(C)C(=O)N2CCCC2)S(C)(=O)=O)c1 (configuration not stated),-4,-1,75*,-1,-9,
Cc1ccc(NNC(=O)c2cc(C(C)(C)C)nn2Cc2ccccc2)cc1,0,28,-3,1,.,
